Measured values published in ChEMBL document CHEMBL5308541, “MAIP: An Open-Source Tool to Enrich High-Throughput Screening Output and Identify Novel, Druglike Molecules with Antimalarial Activity” (ACS Med Chem Lett, 2023).
The whole screen tested about 4,800 compounds, of which about 420 (8.8%) showed an effect of 50% or more. What follows is part of a selection rich in strong results, with near analogues and random picks from the rest.

Test system: Plasmodium falciparum
Experiment: Confirmatory screen in NF54 nanoGlo assay, in single point, at 2uM, 72h
Format: functional, Erythrocyte
Details: timepoint 72 hour

SMILES | % Inhibition [%]
COC(CN(Cc1nc(N)nc(Nc2ccc(C)cc2)n1)Cc1nc(N)nc(Nc2ccc(C)cc2)n1)OC | 84
Cc1ccc(-c2cc(C(=O)NC3CCN(C4CCN(C)CC4)CC3)n[nH]2)cc1C | 98
CCCN1CCC(Nc2cc(C)nc3ccccc23)CC1 | 77
C[C@H](Nc1nc(N)c2ccccc2n1)c1cccc(-n2cncn2)c1 | 36
CCc1ccc2ncnc(NCCCN3CCN(CCO)CC3)c2c1 | 43
c1ccc(-c2ccnc(C3CCN(CC45CNCC4C5)CC3)n2)cc1 (stereo unspecified) | 94
FC(F)(F)c1ccc(N2CCC[C@H](NC3CCN(Cc4ccco4)CC3)C2)nc1 | 21
COc1ccc2c(C)cc(NCCCN3CCC[C@H](C(N)=O)C3)nc2c1 | 87
CCN(Cc1cnn(-c2cccc(Cl)c2)c1)CC1CCN(C2CCN(C)CC2)CC1 | 79
Cc1ccc2nccc(N3CCC(N4CCC(O)CC4)CC3)c2c1 | 10
CN1CCN(CCNC2CCN3CCCC3C2)C(c2ccccc2)C1 (stereo unspecified) | 32
Fc1ccc(N2CCC(N[C@@H]3COC4(CCNCC4)C3)CC2)cc1F | 13
Cc1cnccc1NCCNCc1cccc(OCCCCN2CCOCC2)c1 | 95
Cc1cc(NC[C@H]2CN(CC(C)C)CCO2)c2ccccc2n1 | 26
Cc1cc(C)c(-c2csc(Nc3ncnc4[nH]ncc34)n2)cc1C | 19
Cc1cc(N2CCC(N(C)Cc3cc(-c4ccccc4)n[nH]3)CC2)nc(N)n1 | 21
CNc1nc(N[C@H]2CCCN(Cc3ccc(Cl)cc3)C2)nc2c1CCC2 | 79
COc1ccc2c(N3CC[C@H](CN4CCCC4)C3)ccnc2c1 | 99
N#Cc1ccc(N2C[C@H](COCC3CC3)C3(CCN(Cc4cccc(O)c4)CC3)C2)cc1C(F)(F)F | 80
CC(C)(C)n1ncc2c(NCc3ccc4cccnc4c3O)ncnc21 | 27
Nc1cc(N2CCC(c3nc4cc(F)ccc4[nH]3)CC2)nc(N2CCOCC2)n1 | 39
CCN1CCN([C@H]2CCN(c3ccnc4ccncc34)C2)CC1 | 97
COCCN1CCC[C@H](CNCc2cnn(-c3ccc4ccccc4c3)c2)C1 | 12
CCN1CCC(N2CCC(C(=O)NCCc3ccc(OC(F)(F)F)cc3)CC2)CC1 | 48

SMILES | % Inhibition [%]
Cc1cnccc1NCCNCc1ccc(OC(C)C)c(Cl)c1 | 73
Cc1sc2nc(-c3ccccn3)nc(NCCc3nccn3C)c2c1-c1ccccc1 | 71
Cn1nnc(C(=O)N2CCCCC23CCCCCC3)n1 | 68
O[C@H](COc1ccccc1CNCc1cc(-c2ccccc2)[nH]n1)CN1CCCCC1 | 80
Cc1nc2ccc(Oc3ccccc3)cc2c(O)c1CN(C)C1CCN(C)CC1 | 22
Cc1cnccc1N1CCCN(Cc2ccccc2OCCN2CCN(C)CC2)CC1 | 99
Cc1cc(F)ccc1N1CCC(NCCCNc2cccnc2)CC1 | 18
OCCN1CCC(NCCc2cc(Cl)cc(Cl)c2)CC1 | 28
O=C(NC1CCN(CCOc2ccc(Cl)cc2)CC1)c1c[nH]c2ccncc2c1=O | 92
c1ccc(-c2nc3c(c(NCCNc4ncccn4)n2)CCC3)nc1 | 25
COc1ccc2[nH]cc(-c3ccc(N)nc3)c2c1 | -7
CCOc1cccc(N2CCN(C(=O)c3cc(-c4ccc(F)cc4)[nH]n3)CC2)n1 | 32
CN1C(C)(C)CC(NC(=O)c2ccc(-c3cc(-c4cccc(C(F)(F)F)c4)n[nH]3)cc2)CC1(C)C | 45
Cc1ccn2cc(-c3ccc(N4CCC(NCc5cccnc5)CC4)cc3)nc2c1 | 60
O=C(NCc1cccc(-c2cccnc2)c1)N[C@H]1CCN(C2CCCCC2)C1 | 48
Cn1cncc1[C@@H]1CNC[C@H]1CNC(=O)c1ccccc1NC1CCCCC1 | 79
Cc1nc2ccc(CNC3CCN(c4ccc(F)c(F)c4)CC3)cc2[nH]1 | 56
CCCN1CCC(N2CC(c3cccnc3)C(c3nc(C4CCCC4)no3)C2)CC1 (stereo unspecified) | -2
COc1ccnc(NCCCc2nc(-c3ccncc3)cs2)n1 | 65
Cc1cccc(Nc2ccnc(Nc3ccc(N4CCN(C)CC4)cc3)n2)c1 | 93
CCN1CCN(c2ccccc2CNCCC2CCN(C)CC2)CC1 | 18
Cc1ccccc1-c1cccc(CNCCCN2CCC[C@H](O)C2)c1 | 12
Cc1cc(N2CC3COCCC3(C(=O)O)C2)nc2ccc(F)cc12 (stereo unspecified) | -2
CN(C)C1CCN(CCN[C@H]2CCc3ccc(F)cc32)CC1 | 85

SMILES | % Inhibition [%]
C[C@@H](CNC1CCN(C2CCN(C)CC2)CC1)c1cccc(Cl)c1 | 98
CN1CCC(N(Cc2ccccc2)C(=O)c2cc3cnccc3[nH]2)CC1 | 61
Fc1cccc(Cl)c1CN1CCC(NC[C@H]2CCCOC2)CC1 | 24
CCN(Cc1[nH]c2ccc(Cl)cc2c1C)CC1CCN(C2CCN(C)CC2)CC1 | 89
Cc1ocnc1CNC[C@H](O)c1ccc(Cl)c(Cl)c1 | 89
CN(C[C@H](O)COc1cccc(CNCCCOc2cccnc2)c1)C1CCCCC1 | 30
Cc1noc(-c2ccnc(NC[C@@H](c3ccccn3)N3CCOCC3)c2)n1 | 93
COc1ccc(-c2cc(-c3ccccc3O)n([C@@H]3C(=O)Nc4ccc(Br)cc43)n2)cc1 | 31
COCCN1CCC[C@@]2(CCN(c3ccnc4cc(Cl)ccc34)C2)C1 | 99
Cc1cc(C)c(CN2CCN(C)CC2)cc1CNCCCn1ccnc1C | 38
Oc1ccc(OC(F)(F)F)cc1-c1ccc2nccn2n1 | 83
COc1ccc(-c2cncc(C(=O)NCC3CCN(CCN(C)C)CC3)c2)cc1 | 94
CC(C)c1ccc(-c2nc(CN3CCCCC3)cc(CN3CCCCC3)c2O)cc1 | 93
Brc1ccc2[nH]c3c(c2c1)CCCC3NC1CCc2[nH]cnc2C1 (stereo unspecified) | 97
CNc1nc(N2CCN(CC(=O)NC3CCCCC3)CC2)nc2ccccc12 | 23
COCCCN1CCC(Nc2ncnc3cc(C)c(C)cc23)CC1 | 97
Cc1cnccc1NCCNCc1cnc(N2CCCCC2)nc1 | 61
Cc1cc(NCCCN2CCC[C@H](O)C2)c2cc(F)ccc2n1 | 28
Cc1ccc2nc(CCCNC3CCN(c4cc(C)nc(N)n4)CC3)oc2c1 | 29
c1ccc(CNc2ccc(-c3noc(C45CCCN(CCC4)C5)n3)cn2)cc1 | 82
COc1ccc2c(O)c(Br)c(C)nc2c1 | 78
CN(C)C1(CNc2nc(C(F)(F)F)nc3cc4c(cc23)OCO4)CCCCCC1 | 49
CC(CNc1nc(NCC(C)N2CCOCC2)c2cc(Cl)ccc2n1)N1CCOCC1 (stereo unspecified) | 87
